For 94 compounds, survival results are on record in PubChem BioAssay AID463173 (ICCB-Longwood Screening Facility, Harvard Medical School, 2010).

Molecules are shown by their SMILES. Out of some 52,000 compounds screened, about 4,300 (8.3%) were called active. The sample holds actives, similar compounds and a random draw of the others, so the mix is not that of the screen. No stated cut-off is given here; in the data, active means survival mostly below about 52% (no sharp cut-off); inactive means mostly above about 56%.

The subject of the test is DeltatarO mutant. Kind of test: growth inhibition of S. aureus wild type versus tarO mutant, primary screen, teichoic acid synthesis inhibitors, RN4220, OD600 (AID 463173). Particulars: OD600, 18 h, stronger effect = lower value, screened at 18.75 µg/mL (by protocol).
As to `Cc1ccc(OC(=O)c2ccc3snnc3c2)cc1`, the survival was 115% (inactive).

For `CCN1CCC(N(Cc2ccc3c(c2)OCO3)C(=O)Nc2cc(Cl)ccc2C(=O)OC)CC1`, the survival was 126% (inactive).

Consider `Cc1nnc(N2CCN(c3cccc(C(F)(F)F)c3)CC2)c2c1nnn2Cc1ccccc1`, for which the survival was 80% (inactive). With `COc1ccc(OC)c(NC(=O)Cn2cc(S(=O)(=O)c3ccccc3)c(=O)c3cc(C)ccc32)c1` the figure was 70% (inactive). For `CCC(=O)N1CCc2cc(Br)cc(S(=O)(=O)CCC(=O)Nc3ccccc3C)c21`, the survival was 87% (inactive). Regarding `COc1ccc(-c2ccc(=O)n(CC(=O)NCCc3ccccc3)n2)cc1`, the survival is 70% (inactive). As to `Fc1ccc(Cc2cn3cc(-c4ccc(F)cc4)nc3s2)cc1`, the survival was 61% (inactive). As for `O=C(CNS(=O)(=O)c1ccc(Cl)cc1)NC1CCCC1`, the survival is 67% (active). Regarding `CN(C)c1ccc(NC(=O)CSc2nc(-c3ccco3)cc(C(F)(F)F)n2)cc1`, the survival is 65% (inactive). The value for `COc1ccc(OC)c(NC(=O)c2cc3c(s2)-c2ccccc2SC3)c1` was 65% (inactive); that for `CS(=O)(=O)N1CCc2cc(C(=O)Nc3cccc(F)c3)ccc21` was 68% (inactive). With `Cc1cccc(N2CCN(C(=O)c3nn(C)c4c3CS(=O)(=O)c3ccccc3-4)CC2)c1C` the figure was 67% (inactive). In the case of `COC(=O)c1c(NC(=O)c2nc(SC)ncc2Cl)sc2c1CCCC2`, the survival was 85% (inactive). Regarding `O=C1c2ccccc2-c2nc3ccccc3c(=O)n21`, the survival was 106% (inactive). For the compound `Cc1cccc(NC(=O)c2sc(-n3nc(C)c(CCC(C)C)c3C)nc2C)c1`, the survival was 53% (inactive). On to `CN(C(=O)c1ccc2c(c1)N(Cc1cccc(Cl)c1)C(=O)c1ccccc1S2=O)C1CCCCC1` (centres undefined), for which the survival is 101% (inactive). For the compound `Cc1ccc(-n2nc3c(N4CCC(C(=O)NC5CCCCC5)CC4)nnc(C)c3c2C)cc1`, the survival is 81% (inactive). For the compound `CCCCOc1ccc(C(=O)NCCc2sc(-c3ccc(OC)c(OC)c3)nc2C)cc1`, the survival is 72% (inactive). Regarding `O=C(Nc1nc2ccc(F)cc2s1)c1nc(S(=O)(=O)Cc2ccccc2F)ncc1Cl`, the survival was 80% (inactive). For `COc1ccccc1NC(=O)c1c(C)cc(C)nc1SCC(=O)Nc1ccc(C)cc1`, the survival was 51% (inactive). As for `O=C(C1CCN(S(=O)(=O)c2cccs2)CC1)N1CCN(c2cccc(Cl)c2)CC1`, the survival was 64% (inactive).

On to `CCC(C)NC(=O)Cn1c(=O)ccc2cc(S(=O)(=O)N3CCCC3)ccc21` (centres undefined), for which the survival is 37% (active). Take `COCCn1ccc2c(OCC(=O)Nc3cccc(OC)c3)cccc2c1=O`: the survival is 92% (inactive).

For the compound `COc1cc(NC(=O)CN2CCCN(S(=O)(=O)c3ccc(F)cc3)CC2)cc(OC)c1`, the survival is 74% (inactive).

Take `CCOc1ccc(CCNC(=O)c2ccc(-n3c(C)cc4c3CCC(C)C4)cc2)cc1OCC` (centres undefined): the survival was 82% (inactive). On to `O=C(Nc1cccc(F)c1)c1ccc(-c2ccccc2)s1`, for which the survival is 82% (inactive).

`CCOC(=O)c1c(C)[nH]c(C)c1S(=O)(=O)N1CCCC(C(=O)NCc2cccc(C)c2)C1` (centres undefined): the survival was 88% (inactive). With `O=c1c2sc3ccccc3c2n(Cc2cccc(C(F)(F)F)c2)c(=O)n1Cc1ccccc1` the figure was 67% (inactive); with `COc1ccc(C(=O)c2cn(Cc3ccccc3OC)c3cc4c(cc3c2=O)OCO4)cc1`, 95% (inactive). In the case of `CCn1c(=O)c2cc(C(=O)N(C)c3cc(C)ccc3C)sc2c2ccccc21`, the survival is 105% (inactive). With `Cc1ccc2occ(CC(=O)N(Cc3ccc(Cl)cc3)C3CCS(=O)(=O)C3)c2c1` (centres undefined), the survival is 64% (inactive). `CCOC(=O)Cc1csc(NC(=O)CSc2nc3c(C)c(C)ccc3cc2C#N)n1`: the survival was 78% (inactive).

Turning to `COCCN1Cc2cc3cc4c(cc3nc2SC1=Nc1cccc(OC)c1)OCO4`, the survival was 87% (inactive). Take `O=C(Nc1ccc(F)cc1F)c1ccc(-n2cnnc2)cc1`: the survival was 73% (inactive). For the compound `CCOc1ccc(-n2c(C)nc3c(cnn3-c3ccc(C)cc3)c2=O)cc1`, the survival is 76% (inactive).

In the case of `CC(=O)Nc1c(C)nn(-c2ccccc2)c1N1CCC(C(=O)NCc2ccccc2Cl)CC1`, the survival was -2% (active).

For `O=C(Cc1ccc(Cl)cc1)Nc1nnc2n1CCS2`, the survival is 77% (inactive). Take `COc1ccc(C(=O)N2CCC(c3nc4ccccc4s3)CC2)cc1Cl`: the survival is 62% (inactive). Turning to `CCc1ccc(CNC(=O)c2ccc(-c3nc(CSc4ccc(C)cc4)c(C)o3)cc2)cc1`, the survival was 67% (inactive).

Regarding `COc1ccc(NC(=O)c2ccc3c(=O)n4nc(Nc5cccc(Cl)c5C)sc4nc3c2)cc1`, the survival is 67% (inactive).

For `Fc1ccc(NCc2ccccc2-c2nnc(-c3ccccc3Cl)o2)cc1`, the survival is 88% (inactive). Regarding `CN1CCN(CCC(=O)Nc2ccc(Cl)cc2)CC1`, the survival was 61% (inactive).

With `Cc1ccc(C2=NN(CC(=O)NCCC(C)C)C(=O)CC2)cc1`, the survival was 37% (active). With `CCOC(=O)c1ccc(NC(=O)C(CC)Sc2nc3ncccc3o2)cc1` (centres undefined) the figure was 81% (inactive).

Take `O=C(Nc1ccc(S(=O)(=O)N2CCC(c3nc4ccccc4s3)CC2)cc1)c1ccccc1F`: the survival is 57% (inactive).

Turning to `Cc1ccc(C2CCN(C(=O)Nc3ccc(Cl)c(Cl)c3)C2)cc1` (centres undefined), the survival was 20% (active). As for `CCOC(=O)c1ccc(NC(=O)c2noc3c2CCCC3)cc1`, the survival is 0% (active).

Take `Cc1ccc(-n2nc(C(=O)N3CCN(c4cc(Cl)ccc4C)CC3)c(=O)n(C)c2=O)cc1`: the survival was 116% (inactive). In the case of `O=C(NCC(c1cccnc1)N1CCc2ccccc21)c1ccc(Cl)cc1` (centres undefined), the survival was 52% (inactive). Regarding `COc1ccc(-c2nc(CSCC(=O)NCCc3ccc(OC)c(OC)c3)c(C)o2)cc1`, the survival was 79% (inactive). With `CCc1nn2c(=O)cc(COC(=O)c3ccc4c(c3)OCO4)nc2s1` the figure was 76% (inactive); with `COc1ccc(CNS(=O)(=O)c2ccc(C(=O)N(C)C)s2)cc1`, 66% (inactive). The value for `CCOC(=O)c1c(NC(=O)c2ccc(C)cc2)sc2c1CCCCC2` was -2% (active); that for `CC(C)OCC(O)Cn1c2ccccc2c2ccccc21` (centres undefined) was 80% (inactive); that for `CCOc1ccc(-c2noc(CSc3nnc(-c4ccccc4)n3-c3ccccc3)n2)cc1` was 66% (inactive). For the compound `CCOC(=O)c1c(Oc2ccc(C(C)=O)cc2)nnc(-c2ccccc2)c1-c1ccccc1`, the survival is 67% (inactive). For `O=c1oc2ccccc2cc1-c1cn2cc(Cc3ccc(F)cc3)sc2n1`, the survival was 128% (inactive).

In the case of `CS(=O)(=O)N(Cc1ccccc1)c1ccc(C(=O)Nc2ccc(Cl)cc2)cc1`, the survival is 145% (inactive). The value for `CCOC(=O)CSc1nc2sc3c(c2c(=O)n1-c1ccccc1)CC(C(C)C)OC3` (centres undefined) was 96% (inactive).

As to `COC(=O)c1ccn(-c2nc(-c3ccc(Cl)cc3)cc(C(F)(F)F)n2)n1`, the survival was 13% (active). On to `COC(=O)c1c(NC(=O)/C=C/c2ccc(OC)c(OC)c2)sc2c1CCC2`, for which the survival was 51% (inactive). Take `CCCOc1ccc(CNC(=O)c2cc3ccccn3n2)cc1`: the survival was 116% (inactive).

For `COc1ccc(-c2cc(C(F)(F)F)n3nc(C(=O)Nc4cccc(C(F)(F)F)c4)c(Br)c3n2)cc1`, the survival was 73% (inactive). In the case of `Cc1ccc(NC(=O)CSc2c3c(nc4ccccc24)CCCC3)cc1F`, the survival was 30% (active).

For `CN(C)CCCNc1cc(N2CCN(C3CCCCC3)CC2)c2noc3c2c1C(=O)c1ccccc1-3`, the survival is 51% (inactive). The value for `CCOc1ccc(C(=O)N(Cc2nc(-c3cccc(C)c3)no2)C(C)C)cc1` was 0% (active). `COc1cc(C2C(C#N)=C(N)Oc3n[nH]c(C(F)(F)F)c32)ccc1OCC(N)=O` (centres undefined): the survival was 72% (inactive).

Turning to `CC1CCC(Nc2ncnc3onc(-c4ccc(Cl)cc4)c23)CC1` (centres undefined), the survival was 47% (active). As for `CCCCSc1nnc2c(n1)OC(c1ccc(C)s1)Nc1ccccc1-2` (centres undefined), the survival is 41% (active). For `COc1ccc(-c2cc(C(=O)Nc3c(C)nn(Cc4ccccc4C)c3C)no2)cc1`, the survival is 51% (inactive).

In the case of `COc1ccc(NC(=O)CSc2nnc(NC(=O)Nc3ccccc3)s2)c(OC)c1`, the survival was 47% (active). Regarding `c1cc(CNC2CCCCC2)co1`, the survival is 72% (inactive). Take `Cc1cc(C)c2sc(NC(=O)c3ccc(S(=O)(=O)N4CCCC4)cc3)nc2c1`: the survival was 37% (active). Consider `Cc1cc(C)n(-c2nc3ccccc3nc2N2CCN(c3cccc(C)c3C)CC2)n1`, for which the survival is -6% (active).

As for `COc1ccc(Cl)cc1NC(=O)CSc1cc(C)[nH]c(=O)n1`, the survival is 80% (inactive). For the compound `Cc1cc(C)c2oc(-c3cccc(NC(=O)c4ccc(-c5cccc([N+](=O)[O-])c5)o4)c3)nc2c1`, the survival is 75% (inactive).

For the compound `CCN1CCN(C(=O)c2cnn(-c3ccc(F)cc3)c2-n2cccc2)CC1`, the survival was 135% (inactive). As for `Cc1nn(C(=O)c2cccc([N+](=O)[O-])c2C)c(C)c1S(=O)(=O)N1CCCCCC1`, the survival is -2% (active).

Consider `CCOc1ccc(C2=C(C(=O)CC)Sc3nncn3N2C(=O)CC)cc1`, for which the survival was 17% (active). On to `O=C(CN1Cc2ccccc2C1=O)Nc1cc(F)ccc1F`, for which the survival is 81% (inactive).

For the compound `Fc1ccccc1-n1ncc2c1ncn1nc(Cc3ccccc3)nc21`, the survival is 74% (inactive). In the case of `CCOc1ccc(NC(=O)c2nn(C)c3c2CS(=O)(=O)c2ccccc2-3)cc1`, the survival was 60% (inactive).

For the compound `CCOc1ccc(-n2c(=O)c3c(C)c(C)sc3n(Cc3ccccc3C)c2=O)cc1`, the survival was 85% (inactive). For the compound `Cc1ccc(-c2noc(-c3ccccc3NC(=O)c3ccccc3)n2)cc1`, the survival was 69% (inactive). For the compound `CCOC(=O)CSc1ncnc2c1c(-c1ccccc1)cn2-c1ccc(OC)cc1`, the survival was 60% (inactive).

Regarding `CC(C)CCNC(=O)c1cccc(Nc2nc3ccccc3n3nnnc23)c1`, the survival was 39% (active). Turning to `Cc1ccc(Cn2c(C(=O)Nc3ccc(Cl)cc3)cc3sccc32)cc1`, the survival is 112% (inactive). Consider `CCc1cccc(NC(c2nnc(-c3ccccc3)o2)c2ccc(F)cc2Cl)c1` (centres undefined), for which the survival was 83% (inactive). The value for `COc1ccc(NC(=O)c2oc3ccccc3c2NC(=O)c2cccc(F)c2)c(OC)c1` was 95% (inactive). Take `N#Cc1ccc(NC(=O)c2cc(-c3cccc(Cl)c3)on2)cc1`: the survival is 71% (inactive). Regarding `COc1cccc(NC(=O)C2CCCN(S(=O)(=O)c3c(C)nn(C)c3C)C2)c1` (centres undefined), the survival was 87% (inactive). With `O=C(/C=C/c1ccccc1)Nc1ccccc1N1CCN(c2ccccc2)CC1`, the survival is 106% (inactive).

Take `O=C(Nc1cc(-c2nc3cc(Cl)ccc3o2)ccc1Cl)c1cccs1`: the survival was 59% (inactive). In the case of `O=C(Nc1cccc(C(F)(F)F)c1)c1cc2nc(-c3ccccc3)cc(C(F)(F)F)n2n1`, the survival was 60% (inactive).
